Measurements reported in PubChem BioAssay.
Calls of active or inactive are those of the source.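 The calls were made as follows, unless noted: active = GFP response above 150% of the DMSO level; inconclusive = fewer than 70 events counted for a yeast strain; inactive = the rest.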

What was measured:
[1] = hit retest on RPL19A-GFP reporter strain – cell-based, S. cerevisiae, flow cytometry, cherry picks, mother/daughter gates, confirmation (AID 2270;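 active = GFP response below 50% of the DMSO control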); details: 3 h, at 10 µM, stronger effect = lower value, 100 = same GFP as DMSO wells
[2] = yeast TOR pathway reporter LAP4-GFP change – cell-based, cherry picks, flow cytometry, mother/daughter gates, confirmation (AID 2271;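 active = GFP response above 150% of the DMSO control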;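 also: ratio of sample to DMSO plate mean so 100% equals DMSO level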); details: S. cerevisiae LAP4-GFP strain, 3 h, at 10 µM, stronger effect = higher value, 100 means same as DMSO control
[3] = TOR pathway reporter MEP2-GFP, retest of hits – S. cerevisiae, flow cytometry GFP, cherry picks, confirmation (AID 2272;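 active = GFP response above 150% of the DMSO control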;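 also: ratio of well signal to plate DMSO mean so 100% equals DMSO level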); details: S. cerevisiae MEP2-GFP strain, 3 h, at 10 µM, stronger effect = higher value
[4] = yeast AGP1-GFP fluorescence change, single-dose – cell-based, flow cytometry, S. cerevisiae, cherry picks, confirmation (AID 2273);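 also: median GFP channel fluorescence over the whole cell population gate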; details: S. cerevisiae AGP1-GFP strain, 3 h, at 10 µM
[5] = TOR pathway CIT2 reporter hit retest – S. cerevisiae, GFP fusion, cherry picks, mother/daughter gates, confirmation (AID 2274); details: S. cerevisiae CIT2-GFP strain, flow cytometry, 3 h, at 10 µM, stronger effect = higher value
[6] = reduced mouse 2C T cell binding to pMHC/ICAM-1 vesicles – MLPCN validation set, flow cytometry, LFA-1/ICAM-1 modulator project, pilot screen (AID 2523;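 active = response below a set limit, under 55% cells CD8-positive and vesicle-bound, and CD8 cells' 90th-percentile brightness under 279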;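 as to vesicle binding response: mean PE anti-B7-1 fluorescence of CD8+ cells relative to row control; 100% = QL9-loaded vesicles with DMSO vehicle in the same plate row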); details: 2C mouse CD8+ T cells, at 7 µM, stronger effect = lower value; double positive events: measured here: CD8+/vesicle+ event percentage
[7] = biological target: Integrin beta-1 (Homo sapiens) + Integrin alpha-4 (Homo sapiens) (UniProt P13612+P05556); test: alpha4beta1 integrin LIBS antibody binding reduction – U937 cells, HUTS-21 mAb, flow cytometry, validation set, VLA-4 allosteric modulator project, pilot screen (AID 2674;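 active = inhibition above 50%, about 3 SD of the validation set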;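 also: antibody binding induced by the VLA-4 ligand LDV present at three times its Kd; 0% = LDV ligand with antibody and no compound and 100% = antibody without LDV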); details: HUTS-21 LIBS mAb binding, at 6.7 µM, stronger effect = higher value, binding induced by LDV ligand
Sequence of Integrin beta-1 (Homo sapiens) + Integrin alpha-4 (Homo sapiens) (P05556 whole entry, looked up): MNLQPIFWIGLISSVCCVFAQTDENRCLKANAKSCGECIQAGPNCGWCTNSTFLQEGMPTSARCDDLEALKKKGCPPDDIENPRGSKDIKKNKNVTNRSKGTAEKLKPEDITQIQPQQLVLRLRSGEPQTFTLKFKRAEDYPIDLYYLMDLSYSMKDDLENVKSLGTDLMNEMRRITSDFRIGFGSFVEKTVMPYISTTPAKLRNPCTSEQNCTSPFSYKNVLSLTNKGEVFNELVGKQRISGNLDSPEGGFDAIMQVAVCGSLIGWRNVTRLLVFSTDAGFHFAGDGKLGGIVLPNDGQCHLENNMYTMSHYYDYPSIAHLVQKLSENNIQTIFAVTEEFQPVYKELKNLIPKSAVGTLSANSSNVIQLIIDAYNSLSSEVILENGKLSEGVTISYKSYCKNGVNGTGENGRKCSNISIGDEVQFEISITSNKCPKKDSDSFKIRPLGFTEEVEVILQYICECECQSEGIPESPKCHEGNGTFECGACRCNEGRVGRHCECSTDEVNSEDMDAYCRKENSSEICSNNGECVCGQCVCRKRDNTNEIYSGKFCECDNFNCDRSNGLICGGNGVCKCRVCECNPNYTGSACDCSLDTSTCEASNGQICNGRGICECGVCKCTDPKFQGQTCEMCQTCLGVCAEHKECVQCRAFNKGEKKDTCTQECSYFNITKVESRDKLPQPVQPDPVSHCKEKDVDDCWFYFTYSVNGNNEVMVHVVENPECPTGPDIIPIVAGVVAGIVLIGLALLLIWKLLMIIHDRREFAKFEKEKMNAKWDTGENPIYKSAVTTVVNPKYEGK
Sequence of Integrin beta-1 (Homo sapiens) + Integrin alpha-4 (Homo sapiens) (P13612 whole entry, looked up): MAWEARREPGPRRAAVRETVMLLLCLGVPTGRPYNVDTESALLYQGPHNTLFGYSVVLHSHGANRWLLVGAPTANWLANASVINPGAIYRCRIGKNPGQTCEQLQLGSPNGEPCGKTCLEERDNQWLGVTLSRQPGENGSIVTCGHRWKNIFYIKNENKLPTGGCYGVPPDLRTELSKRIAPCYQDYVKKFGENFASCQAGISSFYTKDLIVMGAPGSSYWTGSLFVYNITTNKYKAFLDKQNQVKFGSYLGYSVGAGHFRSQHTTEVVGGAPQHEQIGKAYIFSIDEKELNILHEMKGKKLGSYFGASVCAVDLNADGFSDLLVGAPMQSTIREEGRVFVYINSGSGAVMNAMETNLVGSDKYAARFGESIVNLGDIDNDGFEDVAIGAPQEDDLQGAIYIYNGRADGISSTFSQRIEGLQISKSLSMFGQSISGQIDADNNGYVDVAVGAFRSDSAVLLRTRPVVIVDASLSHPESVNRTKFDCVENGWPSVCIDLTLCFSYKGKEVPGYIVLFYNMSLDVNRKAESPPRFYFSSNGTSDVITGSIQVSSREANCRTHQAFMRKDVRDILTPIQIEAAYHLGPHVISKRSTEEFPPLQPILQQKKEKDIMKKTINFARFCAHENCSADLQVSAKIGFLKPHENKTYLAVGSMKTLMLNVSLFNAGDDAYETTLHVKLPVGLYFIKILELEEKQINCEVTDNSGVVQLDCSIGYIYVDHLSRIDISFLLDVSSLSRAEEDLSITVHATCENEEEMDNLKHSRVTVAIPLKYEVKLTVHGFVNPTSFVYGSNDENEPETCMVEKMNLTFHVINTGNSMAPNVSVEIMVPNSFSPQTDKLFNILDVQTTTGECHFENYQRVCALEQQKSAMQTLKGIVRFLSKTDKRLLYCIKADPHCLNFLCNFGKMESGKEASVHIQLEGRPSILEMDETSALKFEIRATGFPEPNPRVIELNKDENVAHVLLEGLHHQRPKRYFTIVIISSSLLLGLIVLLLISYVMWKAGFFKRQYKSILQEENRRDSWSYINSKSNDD

[8] = calorie-restriction mimetic ROS inhibitors, yeast – validation compound set, pilot screen (AID 2706;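 active = superoxide response below 65% of plate, a cut near 3 SD across the whole screen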;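 also: yeast exposed to compound for one week at 30 degrees C before staining; 100% = mean of all compound wells on the same plate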); details: S. cerevisiae aging, superoxide DHE fluorescence; at 10 µM, stronger effect = lower value
[9] = biological target: Beta-adrenergic receptor kinase 1 (Homo sapiens) (UniProt P25098); test: GRK2 binders displacing RNA aptamer, biochemical, validation, human GRK2, bead flow cytometry (AID 488806;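 active = aptamer binding inhibition above 30%, about 3 SD of noise from non-fluorescent compounds; inactive = inhibition at or below 30%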); details: bead-bound GRK2, FAM-aptamer displacement, at 10 µM, stronger effect = higher value
Sequence of Beta-adrenergic receptor kinase 1 (Homo sapiens) (P25098 whole entry, looked up): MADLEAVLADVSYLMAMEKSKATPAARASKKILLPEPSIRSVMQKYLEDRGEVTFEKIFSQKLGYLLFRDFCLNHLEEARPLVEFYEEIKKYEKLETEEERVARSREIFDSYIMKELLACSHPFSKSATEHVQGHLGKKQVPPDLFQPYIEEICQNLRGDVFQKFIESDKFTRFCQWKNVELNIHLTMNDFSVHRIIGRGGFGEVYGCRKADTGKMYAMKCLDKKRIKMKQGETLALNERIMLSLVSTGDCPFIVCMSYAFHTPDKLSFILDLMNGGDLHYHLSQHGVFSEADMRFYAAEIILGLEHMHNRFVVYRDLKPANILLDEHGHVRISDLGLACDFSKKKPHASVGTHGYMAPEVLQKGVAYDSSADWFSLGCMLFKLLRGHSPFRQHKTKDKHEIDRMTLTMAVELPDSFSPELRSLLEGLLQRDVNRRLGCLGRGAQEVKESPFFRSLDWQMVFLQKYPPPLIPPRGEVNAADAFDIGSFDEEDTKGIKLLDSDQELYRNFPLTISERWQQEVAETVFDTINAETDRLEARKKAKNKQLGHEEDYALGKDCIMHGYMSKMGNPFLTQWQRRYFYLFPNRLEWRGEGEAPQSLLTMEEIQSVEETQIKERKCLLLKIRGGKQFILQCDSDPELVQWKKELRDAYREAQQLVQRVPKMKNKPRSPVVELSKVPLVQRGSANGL

[10] = biological target: Beta-2 adrenergic receptor (Homo sapiens) (UniProt P07550); test: agonist-induced loss of surface beta2AR – cell-based, FAP fluorogen, flow cytometry, validation set, pilot screen (AID 504459;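 active = percent response above 42, roughly 3 SD of non-fluorescent test compounds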;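 also: agonist-driven loss of surface beta2AR via internalization measured by FAP dye flow cytometry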); details: Am2.2-beta2AR cells, at 10 µM, stronger effect = higher value
Sequence of Beta-2 adrenergic receptor (Homo sapiens) (P07550 whole entry, looked up): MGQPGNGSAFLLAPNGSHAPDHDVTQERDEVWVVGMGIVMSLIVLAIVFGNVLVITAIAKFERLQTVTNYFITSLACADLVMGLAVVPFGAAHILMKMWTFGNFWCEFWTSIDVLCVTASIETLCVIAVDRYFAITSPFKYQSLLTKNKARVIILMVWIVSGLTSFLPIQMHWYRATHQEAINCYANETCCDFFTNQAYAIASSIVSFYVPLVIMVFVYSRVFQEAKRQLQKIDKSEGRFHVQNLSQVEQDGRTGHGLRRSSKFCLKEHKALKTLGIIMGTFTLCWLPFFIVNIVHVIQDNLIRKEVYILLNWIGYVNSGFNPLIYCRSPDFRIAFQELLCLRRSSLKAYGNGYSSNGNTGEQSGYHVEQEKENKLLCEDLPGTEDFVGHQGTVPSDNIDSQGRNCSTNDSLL

[11] = biological target: AP-2 complex subunit beta (Homo sapiens) (UniProt P63010); test: beta-arrestin/AP2 interaction blockers – biochemical, validation set, GST-AP2 beads, flow cytometry, pilot screen (AID 504541;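 active = inhibition above 54%, about 3 SD of non-fluorescent compounds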;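 also: AP2 carries R879A mutation and is captured from E. coli lysate; bead-bound FITC arrestin peptide fluorescence measuring arrestin peptide binding to AP2; 0% = DMSO wells and 100% = excess unlabeled arrestin peptide control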); details: FITC arrestin peptide, at 10 µM, stronger effect = higher value, AP2 beta2 appendage fragment, R879A mutant
Sequence of AP-2 complex subunit beta (Homo sapiens) (P63010 whole entry, looked up, the tested form may be a part, one chain of several): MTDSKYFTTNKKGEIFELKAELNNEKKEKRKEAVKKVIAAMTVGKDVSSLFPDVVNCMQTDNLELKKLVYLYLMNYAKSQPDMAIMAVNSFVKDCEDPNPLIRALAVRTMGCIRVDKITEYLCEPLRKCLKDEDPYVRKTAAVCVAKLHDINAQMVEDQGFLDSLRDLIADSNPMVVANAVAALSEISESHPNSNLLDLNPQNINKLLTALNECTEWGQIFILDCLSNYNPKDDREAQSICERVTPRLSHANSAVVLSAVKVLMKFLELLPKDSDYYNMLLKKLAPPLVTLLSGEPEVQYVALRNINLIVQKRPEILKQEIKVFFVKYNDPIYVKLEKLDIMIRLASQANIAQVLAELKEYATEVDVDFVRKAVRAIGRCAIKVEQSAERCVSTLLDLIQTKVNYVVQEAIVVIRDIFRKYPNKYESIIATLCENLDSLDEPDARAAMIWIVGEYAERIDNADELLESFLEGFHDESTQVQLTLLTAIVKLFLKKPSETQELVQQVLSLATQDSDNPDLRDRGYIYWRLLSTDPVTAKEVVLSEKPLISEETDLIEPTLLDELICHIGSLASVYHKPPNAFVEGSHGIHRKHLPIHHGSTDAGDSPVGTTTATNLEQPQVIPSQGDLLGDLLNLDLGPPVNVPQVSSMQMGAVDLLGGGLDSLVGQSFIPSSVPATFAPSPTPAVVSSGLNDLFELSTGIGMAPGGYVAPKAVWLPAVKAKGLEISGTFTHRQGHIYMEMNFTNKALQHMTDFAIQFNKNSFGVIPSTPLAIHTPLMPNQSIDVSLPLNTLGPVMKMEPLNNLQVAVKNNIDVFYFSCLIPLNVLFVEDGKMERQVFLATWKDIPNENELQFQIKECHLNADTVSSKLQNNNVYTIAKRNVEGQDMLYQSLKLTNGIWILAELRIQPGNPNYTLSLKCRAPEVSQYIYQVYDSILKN

[12] = cytosolic pH regulators acting via V-ATPase – S. cerevisiae, pHLuorin, HTS validation (AID 504600; in the data active = response above about 15%;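 also: plate controls were DMSO for no effect and reference compound for full effect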); details: V-ATPase proton transport, at 10 µM, stronger effect = higher value
[13] = tested on: anti-desmoglein-3 scFv antibody binding to human DSG3; test: blockers of pathogenic pemphigus antibody–desmoglein-3 binding – biochemical, validation compound set, bead-based, flow cytometry, pilot screen (AID 588368;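 active = binding below the plate cutoff, the plate median minus 3 SD, with a reading above zero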;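 also: signal is the median channel fluorescence of bead-bound GFP antibody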); details: Protein G beads, DSG3-Fc, scFv-GFP binding, at 10 µM, stronger effect = lower value
[14] = Nile Red efflux blockade in pump-expressing yeast – validation compound set, multiplex, phenotypic, pilot screen (AID 588506;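 active = efflux inhibition above 0.42, the validation set average plus 4 SD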;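 also: Nile Red retained in cells so higher fluorescence means more efflux inhibition; 0 = negative control wells and 1 = enniatin B 25 µM full block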); details: S. cerevisiae pump-expressing triplex, Nile Red efflux flow cytometry; at 10 µM; stronger effect = higher value; the pumps come from Candida albicans
[15] = biological target: ATP-binding cassette sub-family B member 6 (Homo sapiens) (UniProt Q9NP58); test: blockers of ABCB6-driven porphyrin uptake – K562-ABCB6 cells, flow cytometry, validation set, pilot screen (AID 588550;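 active = inhibition above the screen-wide mean plus 3 SD, about 51%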;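 also: 0% = DMSO wells and 100% = benzethonium chloride 70 µM positive control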); details: K562-ABCB6 porphyrin accumulation, 1 h, at 10 µM, stronger effect = higher value
Sequence of ATP-binding cassette sub-family B member 6 (Homo sapiens) (Q9NP58 whole entry, looked up): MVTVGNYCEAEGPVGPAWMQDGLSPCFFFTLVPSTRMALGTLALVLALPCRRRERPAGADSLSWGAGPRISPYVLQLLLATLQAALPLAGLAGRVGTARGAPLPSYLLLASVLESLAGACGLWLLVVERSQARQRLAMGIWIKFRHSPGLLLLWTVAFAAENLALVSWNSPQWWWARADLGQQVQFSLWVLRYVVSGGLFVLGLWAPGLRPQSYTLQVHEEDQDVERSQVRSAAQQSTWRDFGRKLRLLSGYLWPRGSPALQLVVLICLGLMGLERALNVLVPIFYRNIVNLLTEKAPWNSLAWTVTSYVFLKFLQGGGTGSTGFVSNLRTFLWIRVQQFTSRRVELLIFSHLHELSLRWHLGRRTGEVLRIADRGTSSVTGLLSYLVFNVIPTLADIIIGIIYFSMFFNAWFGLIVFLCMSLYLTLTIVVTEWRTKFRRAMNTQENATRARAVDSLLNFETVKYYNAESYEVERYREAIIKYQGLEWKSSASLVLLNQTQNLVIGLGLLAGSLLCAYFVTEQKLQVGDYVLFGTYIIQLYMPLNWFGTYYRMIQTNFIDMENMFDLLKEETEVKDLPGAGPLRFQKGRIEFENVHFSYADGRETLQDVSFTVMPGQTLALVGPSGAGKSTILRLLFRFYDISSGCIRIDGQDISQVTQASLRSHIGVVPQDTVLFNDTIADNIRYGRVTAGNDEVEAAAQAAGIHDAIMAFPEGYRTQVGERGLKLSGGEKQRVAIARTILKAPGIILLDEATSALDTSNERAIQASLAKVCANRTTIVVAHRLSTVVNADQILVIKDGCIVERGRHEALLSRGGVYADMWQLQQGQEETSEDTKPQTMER

[16] = AML differentiation inducers, ER-HoxA9 marrow cells – cell-based, GFP/MAC1 double positive, flow cytometry, validation set, primary screen (AID 588685;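 active = differentiation response of at least 50%, scaled between solvent and reference control, from cells with both markers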;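 also: compound exposure lasts four days before antibody staining and flow analysis; 0% = DMSO wells and 100% = 5 µM fulvestrant positive control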); details: stronger effect = higher value, normalized: vehicle 0, fulvestrant 100
[17] = measured here: daughter cell gate
[18] = measured here: mother cell gate

Cc1ccc(C2CCN(C(=S)Nc3cccc(Cl)c3)C2)cc1 (stereo not given)
95.7%: GFP response vs DMSO [1, 17]
inactive: GFP response vs DMSO [1] 96.2% | GFP response relative to DMSO [2] 119% | GFP response vs DMSO [3] 97.5% | GFP response, % of DMSO [4] 93.2% | GFP response, % of DMSO [5] 92.1%
97.4%: GFP response vs DMSO [1, 18]
90.9%: GFP response, % of DMSO [5, 17]
95.6%: GFP response, % of DMSO [5, 18]

Cc1nn2c(N3CCCC3)cc(C(C)C)nc2c1-c1ccccc1
inactive: GFP response vs DMSO [1] 100% | GFP response relative to DMSO [2] 102% | GFP response vs DMSO [3] 101% | GFP response, % of DMSO [4] 97.8% | GFP response, % of DMSO [5] 97.3%
103%: GFP response relative to DMSO ([2]; measured here: mother cell gate response)
97.5%: GFP response relative to DMSO ([2]; measured here: daughter cell gate response)
95.6%: GFP response, % of DMSO [5, 18]
97.4%: GFP response, % of DMSO [5, 17]
92.4%: GFP response vs DMSO [1, 17]

CC(OC(=O)c1cccs1)C(=O)Nc1nc(-c2ccccc2)cs1 (stereo not given)
inactive: GFP response vs DMSO [1] 98.7% | GFP response relative to DMSO [2] 94.2% | GFP response vs DMSO [3] 99.5% | GFP response, % of DMSO [4] 94.9% | GFP response, % of DMSO [5] 101%

Cc1cccc(N=c2oc3cc(O)ccc3cc2C(N)=O)c1
90.5%: GFP response, % of DMSO [5, 17]
inactive: GFP response vs DMSO [1] 96.5% | GFP response relative to DMSO [2] 100% | GFP response vs DMSO [3] 106% | GFP response, % of DMSO [4] 102% | GFP response, % of DMSO [5] 108%

N/C(=N/OS(=O)(=O)c1ccc([N+](=O)[O-])cc1)c1ccncc1
61.1%: double positive events [6]
inactive: vesicle binding response [6] 135% | inhibition [7] 1.59% | superoxide response (% of plate) [8] 108% | aptamer binding inhibition [9] 1% | response [10] -5.72% | inhibition [11] -1.57% | response [12] 6.86% | binding (% of control) [13] 107% | efflux inhibition (fraction of control) [14] -0.08 | inhibition [15] 18% | differentiation response [16] -8.96%

COc1ccc(CCn2c(C)cc3c(c2=O)C(c2ccncc2)C(C#N)=C(N)O3)cc1OC (stereo not given)
59.3%: double positive events [6]
inactive: vesicle binding response [6] 179% | inhibition [7] -1.79% | superoxide response (% of plate) [8] 102% | aptamer binding inhibition [9] 6% | response [10] 10.6% | inhibition [11] -6.51% | response [12] 0.22% | binding (% of control) [13] 101% | efflux inhibition (fraction of control) [14] -0.13 | inhibition [15] 6% | differentiation response [16] 12%

CN1CCN(CCCN2c3ccccc3Sc3ccc(C(F)(F)F)cc32)CC1
inactive: vesicle binding response [6] 215% | superoxide response (% of plate) [8] 80.3% | aptamer binding inhibition [9] -2% | response [10] 23.7% | inhibition [11] 1.45% | binding (% of control) [13] 109% | efflux inhibition (fraction of control) [14] 0 | inhibition [15] 8% | differentiation response [16] 7.82%
64.7%: double positive events [6]
active: inhibition [7] 57.6% | response [12] 24.5%

CNc1nc(Nc2ccccc2)nc(OCC(F)(F)F)n1
64.8%: double positive events [6]
inactive: vesicle binding response [6] 135% | inhibition [7] 6.95% | superoxide response (% of plate) [8] 98.2% | aptamer binding inhibition [9] -3% | response [10] -3.68% | inhibition [11] 44.3% | response [12] -7.15% | binding (% of control) [13] 101% | efflux inhibition (fraction of control) [14] -0.185 | inhibition [15] -3% | differentiation response [16] 4.2%

COc1ccc(-c2c(NC(=O)c3ccco3)n(C)c3ccccc3c2=O)cc1
inactive: vesicle binding response [6] 125% | inhibition [7] -1.09% | superoxide response (% of plate) [8] 102% | aptamer binding inhibition [9] 3% | response [10] 5.47% | inhibition [11] -5.24% | response [12] -3.79% | binding (% of control) [13] 99.6% | efflux inhibition (fraction of control) [14] -0.37 | inhibition [15] -2% | differentiation response [16] -7.5%
58.6%: double positive events [6]

COc1ccc2c(CCNC(=O)c3ccc([N+](=O)[O-])cc3)c[nH]c2c1
inactive: vesicle binding response [6] 210% | inhibition [7] -5.89% | superoxide response (% of plate) [8] 105% | aptamer binding inhibition [9] 3% | response [10] 7.52% | inhibition [11] -2.03% | response [12] -0.21% | binding (% of control) [13] 101% | efflux inhibition (fraction of control) [14] -0.03 | inhibition [15] 4% | differentiation response [16] -21.6%
56.1%: double positive events [6]

N/C(=N\OC(=O)c1ccc(Cl)cc1Cl)c1ccccc1
inactive: GFP response vs DMSO [1] 98.4% | GFP response vs DMSO [3] 106% | GFP response, % of DMSO [4] 80.1%
active: GFP response relative to DMSO [2] 155% | GFP response, % of DMSO [5] 151%

CCOCc1cc(C)[nH]c(=O)c1C#N
inactive: vesicle binding response [6] 225% | inhibition [7] 3.67% | superoxide response (% of plate) [8] 98.3% | aptamer binding inhibition [9] 2% | response [10] 1.78% | inhibition [11] -6.13% | response [12] 1.03% | binding (% of control) [13] 102% | efflux inhibition (fraction of control) [14] -0.21 | inhibition [15] 7% | differentiation response [16] -4%
60.2%: double positive events [6]

Fc1ccc(C2Nc3cccc4cccc(c34)N2)cc1
inactive: GFP response vs DMSO [1] 98.2% | GFP response relative to DMSO [2] 106% | GFP response vs DMSO [3] 97.8% | GFP response, % of DMSO [4] 95.4% | GFP response, % of DMSO [5] 97.8%

COc1ccc(N2C(=O)[C@@H]3Cc4ccccc4CN3C2=O)cc1
inactive: vesicle binding response [6] 211% | inhibition [7] 14.6% | superoxide response (% of plate) [8] 89.7% | aptamer binding inhibition [9] 5% | response [10] 12.1% | inhibition [11] -2.78% | response [12] -2.4% | binding (% of control) [13] 107% | efflux inhibition (fraction of control) [14] 0.01 | inhibition [15] 7% | differentiation response [16] 18.4%
63.2%: double positive events [6]

CC(C)OC(=O)CC1C(=O)NCCN1C(=S)NC(=O)c1ccccc1Cl (stereo not given)
57.9%: double positive events [6]
inactive: vesicle binding response [6] 115% | inhibition [7] -5.11% | superoxide response (% of plate) [8] 94.8% | aptamer binding inhibition [9] 1% | response [10] 11.7% | inhibition [11] 7.65% | response [12] -6.29% | binding (% of control) [13] 111% | efflux inhibition (fraction of control) [14] 0 | inhibition [15] -197% | differentiation response [16] -10.4%

Cc1oc(/C=N/NC(=O)CC2(C)OCCO2)cc1Br
60.6%: double positive events [6]
active: response [12] 68.3%
inactive: vesicle binding response [6] 93.4% | inhibition [7] 4.27% | superoxide response (% of plate) [8] 107% | aptamer binding inhibition [9] -3% | response [10] 4.99% | inhibition [11] 0.64% | binding (% of control) [13] 104% | efflux inhibition (fraction of control) [14] -0.245 | inhibition [15] 18% | differentiation response [16] -0.18%
